Laboratory results: PubChem BioAssay (NCATS)
Inconclusive results are not listed. Active and inactive are the calls of the source. Unless noted, calls follow the shape of the full dose curve.

Tests used:
[1] = qHTS for Inhibitors of the Functional Ribonucleoprotein Complex (vRNP) of Lassa (LASV) Arenavirus: LASV Primary Screen - GLuc reporter signal (AID 1347082; calls by dose curve; tested in HEK293 reporter line; also: nearly all actives have a fitted effect of over 60% in size)
[2] = qHTS for Inhibitors of the Functional Ribonucleoprotein Complex (vRNP) of Lassa (LASV) Arenavirus: Viability assay - alamar blue signal for LASV Primary Screen (AID 1347083; calls by dose curve; tested in HEK293 reporter line; also: nearly all actives have a fitted effect of over 80% in size)
[3] = qHTS for Inhibitors of the Functional Ribonucleoprotein Complex (vRNP) of Lymphocytic Choriomeningitis Arenaviruses (LCMV): Viability assay - alamar blue signal for LCMV Primary Screen (AID 1347085; calls by dose curve; tested in HEK293 reporter line; also: nearly all actives have a fitted effect of over 80% in size)
[4] = biological target: Nucleoprotein (Lymphocytic choriomeningitis virus (strain Armstrong)) (UniProt P09992); assay: qHTS for Inhibitors of the Functional Ribonucleoprotein Complex (vRNP) of Lymphocytic Choriomeningitis Arenaviruses (LCMV): LCMV Primary Screen - GLuc reporter signal (AID 1347086); also: nearly all actives have a fitted effect of over 70% in size
Nucleoprotein (Lymphocytic choriomeningitis virus (strain Armstrong)), sequence (P09992 whole entry, looked up): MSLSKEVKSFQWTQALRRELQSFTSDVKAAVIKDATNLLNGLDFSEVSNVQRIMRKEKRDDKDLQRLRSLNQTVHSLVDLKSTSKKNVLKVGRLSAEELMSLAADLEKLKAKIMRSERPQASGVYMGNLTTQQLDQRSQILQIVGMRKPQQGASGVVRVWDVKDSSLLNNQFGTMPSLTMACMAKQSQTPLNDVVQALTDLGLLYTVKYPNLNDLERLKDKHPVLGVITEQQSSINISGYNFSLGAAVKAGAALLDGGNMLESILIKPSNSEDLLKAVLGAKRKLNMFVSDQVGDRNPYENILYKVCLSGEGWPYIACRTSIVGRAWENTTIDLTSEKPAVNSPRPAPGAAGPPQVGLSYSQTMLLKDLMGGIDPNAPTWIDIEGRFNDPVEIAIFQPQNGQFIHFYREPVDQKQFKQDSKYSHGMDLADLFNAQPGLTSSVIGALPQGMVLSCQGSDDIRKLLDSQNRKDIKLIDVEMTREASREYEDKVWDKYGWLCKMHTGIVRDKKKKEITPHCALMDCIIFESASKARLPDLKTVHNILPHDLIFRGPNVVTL

Measured: Potency
Also: series mostly up to about 57 µM.

NCC(=O)O
inactive: [1] | [2] | [3] | [4]

CCCCN=C(N)N=C(N)N
inactive: [1] | [2] | [3] | [4]

Clc1ccc(CO/N=C(\Cn2ccnc2)c2ccc(Cl)cc2Cl)c(Cl)c1
inactive: [1] | [2] | [3] | [4]

CCOC(=O)c1c(N)sc2c1CCN(Cc1ccccc1)C2
inactive: [1] | [2] | [3] | [4]

CC(C)C[C@@H](N)C(=O)O
inactive: [1] | [2] | [3] | [4]

CCN(CC)C(=O)Nc1ccc(OCC(O)CNC(C)(C)C)c(C(C)=O)c1 (stereo not drawn)
inactive: [1] | [2] | [3] | [4]

CC(=O)c1ccc2c(c1)N(CCCN(C)C)c1ccccc1S2
inactive: [1] | [2] | [3] | [4]

NC(N)=NCCC[C@H](N)C(=O)O
inactive: [1] | [2] | [3] | [4]

Nc1ccc(C(=O)N2CC3CC(CN(Cc4ccccc4)C3)C2)cc1
inactive: [1] | [2] | [3] | [4]

C1CCC(C(CC2CCCCN2)C2CCCCC2)CC1 (stereo not drawn)
inactive: [1] | [2] | [3] | [4]

c1cc(CN2CCCCC2)cc(OCCCNc2nc3ccccc3s2)c1
inactive: [1] | [2] | [3] | [4]

COc1ccc2c(c1OC)C(=O)O[C@@H]2[C@H]1c2c(cc3c(c2OC)OCO3)CCN1C
inactive: [1] | [2] | [3] | [4]
